CHX counter: affects cycloheximide protein synthesis inhibition readout, counter-screen; hit rate 12% among 300,000; AID 2314; max response, %; cell reporter, cycloheximide protein synthesis inhibition counterscreen; in the data active = max response mostly above about 13%, no sharp cut-off; inactive = mostly below about 14%; also: read at 38.3 µM for the half of the compounds with a filed dose
Marburg entry inh: inhibitors of Marburg virus binding or cell entry. Potency, µM (titrated, usually from 37.8 µM), actives largely listed as inhibitors. AID 540276. Marburg virus pseudotyped entry inhibition, cell reporter. hit rate 1.8% among 300,000; calls by dose curve; tested in HEK293 cells
Shiga toxin inh: blocks Shiga toxin action in Vero cells. Vero cells, Shiga toxin protein synthesis inhibition reporter. inhibition, % at 38.7 µM. hit rate 9.2% among 290,000; in the data active = inhibition mostly above about 28%, no sharp cut-off; inactive = mostly below about 43%
Pf growth 48h: inhibits P. falciparum growth in the first generation, 48 h; Potency, µM (series often up to 28.7 µM), most hits filed as inhibitors; P. falciparum luciferase growth in erythrocytes, 48 h; hit rate 5.9% among 310,000
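Cell-based growth assay: transgenic P. falciparum expressing firefly luciferase, cultured in red cells within RPMI 1640 containing 0.5% w/v Albumax, 24 mM bicarbonate and gentamycin. A drop in luciferase activity indicates inhibition.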
Lassa entry inh: inhibitors of Lassa virus binding or cell entry; Lassa virus pseudotype entry inhibition, cell reporter; Potency, µM (series often up to 37.9 µM), hits mostly inhibitors; hit rate 1.2% among 300,000; AID 540256; calls by dose curve; tested in HEK293 cells; also: nearly all actives have a fitted effect of over 50% in size
Pf growth 96h: P. falciparum growth inhibition at 96 hours; P. falciparum luciferase reporter growth, 96 h; hit rate 6.9% among 320,000; AID 504834; Potency, µM (top dose mostly 28.7 µM), most hits filed as inhibitors
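Infected RBCs, 2% Hct / 0.05% parasitemia final; luciferase-reporter P. falciparum; cpd 96 h, 37 C, 5% CO2; luciferase detection reagent; luminescence.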
A number is an active result. This is a sample that favours compounds with a hit; in the whole collection about 19% have one here. Unless noted, calls follow the shape of the dose curve; as a rule, active = well fitted inhibition curve with a large enough effect; inconclusive = small, poorly fitted or top-dose-only effect, or another doubt; inactive = no such curve, though single readings can be large or run the other way.

Screening O=c1c(F)cn(C2CCCO2)c(=O)n1Cc1c(F)cccc1Cl (centres undefined) returned CHX counter inactive, Marburg entry inh inactive, Shiga toxin inh inactive, Pf growth 48h inactive and Lassa entry inh inconclusive.
COC(=O)C1=CN(Cc2ccc(OC)c(OC)c2)C=C(C(=O)OC)C1c1cccc(O)c1 was read as CHX counter inactive, Shiga toxin inh inactive, Pf growth 48h inconclusive and Pf growth 96h inactive.
`CC(C(=O)NCCS(=O)(=O)c1ccc(Cl)cc1)S(=O)(=O)c1ccccc1` (centres undefined) gave CHX counter inactive, Marburg entry inh inactive, Shiga toxin inh inactive, Pf growth 48h inconclusive, Lassa entry inh inactive and Pf growth 96h inactive.
Screening CCCNc1nc(Nc2ccc(C)cc2)nc(N2CCCC2)n1 returned CHX counter inactive, Marburg entry inh 14.6µM, Shiga toxin inh inactive, Lassa entry inh inactive and Pf growth 96h 2.08µM.
Screening CCOC(=O)C1CCN(C(=O)CCn2c(=O)c3cccn3c3cccnc32)CC1 returned CHX counter inactive, Marburg entry inh inactive, Shiga toxin inh inactive, Pf growth 48h inconclusive, Lassa entry inh inactive and Pf growth 96h inconclusive.
`CCOC(=O)c1c(NC(=O)CSc2nnc(-c3c[nH]c4ccccc34)n2C)sc2c1CCCC2` gave CHX counter inactive, Marburg entry inh inconclusive, Shiga toxin inh inactive, Pf growth 48h inconclusive, Lassa entry inh inactive and Pf growth 96h inconclusive.
`CC(=O)C1=NN(c2ccccc2)C2(S1)S/C(=C\c1ccccc1)C(=O)N2c1ccccc1` (centres undefined) gave CHX counter inactive, Marburg entry inh inconclusive, Shiga toxin inh inactive, Pf growth 48h 12µM and Lassa entry inh inconclusive.
`CC(C)c1ccc(NC(=O)Cc2ccc(NC(=O)N3CCCCc4ccccc43)cc2)cc1` gave Lassa entry inh inactive.
For COC(=O)c1cccc(NC(=O)COc2cccc([N+](=O)[O-])c2)c1 the results were CHX counter 16, Shiga toxin inh inactive, Pf growth 48h inactive and Pf growth 96h inactive.
Screening Nc1nc(-c2ccc(Cl)cc2)nn1C(=O)c1cccnc1 returned CHX counter 25, Marburg entry inh inactive, Shiga toxin inh 31, Pf growth 48h inactive, Lassa entry inh inactive and Pf growth 96h inactive.
`Cc1[nH]c2ccccc2c1C(=O)CSc1ccc(Cl)cc1` gave CHX counter inactive, Marburg entry inh inactive, Shiga toxin inh inactive, Pf growth 48h inconclusive, Lassa entry inh inactive and Pf growth 96h inconclusive.
`CC1=NN(c2ccccc2)C(=O)/C1=C/c1ccc[nH]1` gave CHX counter 21.3, Marburg entry inh inconclusive, Shiga toxin inh 77.9, Pf growth 48h inactive, Lassa entry inh inconclusive and Pf growth 96h inactive.
Screening CCN(CC)C(=O)CSc1nc2ccccc2c(=O)n1CCC(=O)NCCc1ccc(OC)c(OC)c1 returned CHX counter inactive, Marburg entry inh inactive, Shiga toxin inh inactive, Pf growth 48h inactive and Pf growth 96h inactive.
For COc1ccc(-c2csc(NC(=O)CSc3nc(SC)ns3)n2)cc1 the results were CHX counter 39, Marburg entry inh inactive, Shiga toxin inh 57, Pf growth 48h inactive, Lassa entry inh inactive and Pf growth 96h inactive.
`COc1cc(Cl)ccc1OCc1cc(C(=O)N(C)Cc2nnc(C)o2)no1` gave CHX counter 35, Marburg entry inh inconclusive, Shiga toxin inh inactive, Pf growth 48h inactive, Lassa entry inh inactive and Pf growth 96h inactive.
`Cc1ccc(CSc2nc(N)cc(N)n2)cc1` gave CHX counter 25.0, Marburg entry inh inactive, Pf growth 48h inactive, Lassa entry inh inactive and Pf growth 96h inactive.
CCc1c(O)nc(SCC(=O)NCc2ccco2)[nH]c1=O was read as CHX counter inactive, Marburg entry inh inactive, Shiga toxin inh inactive, Pf growth 48h inactive, Lassa entry inh inactive and Pf growth 96h inactive.
`CCCCOc1ccc(-c2nnc(-c3cc[n+](C)cc3)o2)cc1` gave CHX counter inactive, Marburg entry inh inactive, Shiga toxin inh inactive, Pf growth 48h 0.41µM, Lassa entry inh inactive and Pf growth 96h inactive.
OCc1ccc2c(c1)c(-c1ccc3c(c1)OCCO3)c(-c1ccccc1)n2-c1ccccc1 was read as Marburg entry inh inactive, Pf growth 48h inconclusive and Pf growth 96h 4.7µM.
Cc1ccc2[nH]c(=O)c(C(c3nnnn3CC3CCCO3)N3CCCc4ccccc43)cc2c1 (centres undefined) was read as CHX counter inactive, Marburg entry inh inconclusive, Shiga toxin inh inactive, Pf growth 48h 13µM, Lassa entry inh inactive and Pf growth 96h inactive.
Screening c1csc(-c2nc3ccccn3c2NC2CCCCC2)c1 returned CHX counter inactive, Marburg entry inh inconclusive, Shiga toxin inh inactive, Pf growth 48h inactive, Lassa entry inh inconclusive and Pf growth 96h inactive.
For Cc1ccc(NC(=O)COc2ccc(Cl)cc2Cl)cc1S(=O)(=O)N1CCOCC1 the results were Marburg entry inh inactive, Pf growth 48h inconclusive, Lassa entry inh inconclusive and Pf growth 96h inconclusive.
Screening CCOc1cc(/C=C2/SC(=Nc3ccccc3)N(Cc3cccnc3)C2=O)ccc1OCC#N returned CHX counter inactive, Marburg entry inh inconclusive, Shiga toxin inh inactive, Pf growth 48h inconclusive, Lassa entry inh inconclusive and Pf growth 96h 2.1µM.
`CC(C)(C)OC(=O)N1CCCN(C(=O)c2ccc(Cl)cc2)CC1` gave CHX counter inactive, Marburg entry inh inconclusive, Shiga toxin inh inactive, Lassa entry inh inactive and Pf growth 96h inactive.
Screening O=C(COC(=O)C1CC1)Nc1ccc2c(c1)OCO2 returned CHX counter 36, Marburg entry inh inconclusive, Shiga toxin inh inactive, Pf growth 48h inactive, Lassa entry inh inactive and Pf growth 96h inactive.
`COc1ccc(-c2nnc(SCC(=O)c3ccc([N+](=O)[O-])cc3)o2)cc1OC` gave Marburg entry inh inactive and Lassa entry inh inactive.
CC1CN(C(=O)C(Sc2ccccc2)c2ccccc2)CC(C)O1 (centres undefined) was read as CHX counter inactive, Marburg entry inh inconclusive, Shiga toxin inh inactive, Pf growth 48h inactive, Lassa entry inh inactive and Pf growth 96h 10µM.
`Cc1cc(C(=O)Nc2ccc(N3CCOCC3)c3nonc23)ccc1[N+](=O)[O-]` gave CHX counter inactive, Marburg entry inh inactive, Shiga toxin inh inactive, Pf growth 48h inactive, Lassa entry inh inactive and Pf growth 96h inactive.
Cc1ccc(N2C(=O)N3[C@H]4c5ccccc5OC[C@@H]4[C@@H](c4ccccc4)[C@@]3(C)C2=O)cc1 was read as CHX counter inactive, Shiga toxin inh inactive, Pf growth 48h inconclusive and Pf growth 96h 8.3µM.
Screening O=C(CSc1ncnc2c1nnn2Cc1ccccc1)NC1CCCCC1 returned CHX counter inactive, Marburg entry inh inactive, Shiga toxin inh inactive, Pf growth 48h inactive, Lassa entry inh inactive and Pf growth 96h inactive.
Cn1cc([N+](=O)[O-])c(C(=O)Nc2ccc(C3CCCCC3)cc2)n1 was read as CHX counter 46, Shiga toxin inh 86, Pf growth 48h inactive and Pf growth 96h inactive.
For CCN(C(=O)c1cc2c(C)nc3ccccc3c2o1)c1cc(Cl)ccc1OC the results were CHX counter inactive, Marburg entry inh 12.6µM, Shiga toxin inh inactive, Pf growth 48h inconclusive, Lassa entry inh inconclusive and Pf growth 96h inactive.
Screening CCN(CC)CCN(C(=O)c1ccccc1OC)c1nc2ccc(F)cc2s1 returned CHX counter 20.5, Shiga toxin inh inactive, Pf growth 48h inactive and Pf growth 96h inconclusive.

High-throughput results (PubChem BioAssay)
